Compound activity (PubChem)
TDP1 cell noCPT: qHTS for Inhibitors of human tyrosyl-DNA phosphodiesterase 1 (TDP1): qHTS in cells in absence of CPT. Potency, µM (titrated, usually from 46.2 µM), for the others: top-dose activity change, negative = growth inhibition, usual class: inhibitors. 15% of 420,000 active. DT40 Tdp1-/- hTDP1 cells, no CPT, ATP luminescence, 48 h. AID 686978, 2013; also: potency is read from the fitted curve at half-maximal effect; % is scaled to controls: 0 for no effect and ±100 for the full control effect; nearly all actives have a fitted effect of over 55% in size
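Luminescent ATP content (CellTiter-Glo) served as the growth readout. Knockout chicken DT40 cells expressing human TDP1 were exposed to compounds without camptothecin for a minimum 48 hr at 37 °C.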
MCF10A rerep: inducers of DNA re-replication in MCF 10A breast cells | MCF 10A DNA re-replication, Hoechst nuclear intensity, 48 h | Potency, µM (doses to about 46.1 µM), for inactives: top-dose activity, positive = re-replication, actives largely listed as activators | 2.9% of 350,000 active; also: potency is read from the fitted curve at half-maximal effect; % of control where 0% means no effect; nearly all actives have a fitted effect of over 50% in size
SW480 rerep: induces DNA re-replication in SW480 colon adenocarcinoma cells | Potency, µM (top dose mostly 46.1 µM), for the others: top-dose re-replication activation, hits mostly activators | SW480 DNA re-replication, Hoechst DNA content imaging, 48 h | 1.8% of 340,000 active; also: potency is read from the fitted curve at half-maximal effect; % of control where 0% means no effect; nearly all actives have a fitted effect of over 55% in size
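Hoechst fluorescence of nuclei (405 nm excitation, 500-530 nm emission) measured by plate-scanning imager after 48 hr compound exposure at 37 C; re-replication scored as increased number of nuclei with elevated intensity.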
TDP1 cell CPT: growth inhibition of DT40 Tdp1-/-;hTDP1 cells with camptothecin (screen for TDP1 inhibitors); chicken DT40 Tdp1-/-;hTDP1 cells + 20 nM CPT, ATP luminescence, 48 h; Potency, µM (top dose mostly 46.2 µM), for inactives: at the top dose activity change, negative = growth inhibition, most hits filed as inhibitors; 12% of 420,000 active; also: potency is read from the fitted curve at half-maximal effect; % is scaled to controls: 0 for no effect and ±100 for the full control effect; nearly all actives have a fitted effect of over 55% in size
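Chicken DT40 Tdp1-/- cells stably complemented with human TDP1 were seeded at 400 cells/well in medium containing 20 nM camptothecin, exposed to pin-transferred compounds, and grown at 37 °C for at least 48 hr. Viability was read as ATP luminescence.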
BCR signal inh: chronic active BCR signaling inhibition; ABC-DLBCL IkBa-CBG/CBR reporter, luminescence ratio, 4 h; Potency, µM (doses to about 46.1 µM), inactives show top-dose activity change, negative = inhibition, actives largely listed as inhibitors; 0.05% of 340,000 active; AID 493014; active = well fitted inhibition curve with a large enough effect in the signal ratio, with a control signal flat, not every such curve was filed as active; inconclusive = small, poorly fitted or top-dose-only effect, or effect the other way, or a change in a side signal; the % refers to the signal ratio;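 also: potency is read from the fitted curve at half-maximal effect; plate controls were basal doxycycline-induced cells for no effect and cells given 10 µM MG132 for full effect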
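Compounds up to 46 uM were incubated four hours with TMD8 cells whose green CBG68 luciferase is fused to IkappaBalpha; red CBR luminescence normalised the signal, and concentration-effect curves were fitted to fusion, red and ratio data.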
IL1B secr inh: inflammasome signaling inhibition, IL-1 beta readout. 4.7% of 360,000 active. THP-1 LPS/ATP IL-1B secretion, AlphaLISA, 16 h; active compounds read low. activity change, % at 57.5 µM; in the data active = activity change below about -50%; inconclusive = mostly about -30% to -49%; also: % is scaled to controls: 0 for no effect and ±100 for the full control effect
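Secreted IL-1B measured by AlphaLISA bead assay after 16 h compound exposure of THP-1 cells; compounds (final up to 57.5 uM) added 1 h before LPS (250 ng/mL) and ATP (1.25 mM) stimulation; lower signal means less secretion.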
The depositor's hits bear a star; ? = inconclusive; nt = no result shown; [ ] = dose if it differs, or a comment. Hits are enriched below; roughly 19% of the tested compounds scored in any of these assays. Unless noted, calls follow the shape of the dose curve; as a rule, active = well fitted curve in the direction sought with a large enough effect; inconclusive = small, poorly fitted or top-dose-only effect, or another doubt; inactive = no such curve, though single readings can be large; an effect the other way counts as inactive or inconclusive.

SMILES | TDP1 cell noCPT | MCF10A rerep | SW480 rerep | TDP1 cell CPT | BCR signal inh | IL1B secr inh
COc1ccc(CCN2CCCC(CN(C)Cc3cc(Cl)c(O)c(OC)c3)C2)cc1 (configuration not stated) | ? | 0.0% | -4.7% | -24.3% | -0.8% | -11.2
CCOC(=O)[C@]12CCC=C1N(Cc1ccccc1)C(=O)[C@H](CC(=O)NCCCN1CCCC1=O)C2 | 1.2% | nt | nt | -10.2% | nt | 19.5
COc1cc(C(=O)NCc2ccc3c(c2)OCO3)c([N+](=O)[O-])cc1OC | -13.8% | -2.7% | -4.2% | -4.8% | 2.5% | 8.4
Cc1ccccc1NC(=O)/C(C#N)=C/c1ccc(-c2ccc(Cl)c(C(=O)O)c2)o1 | ? | 6.8% | 4.4% | ? | 7.7% | -23.2
O=C(CNC(=O)c1ccccc1)NCCc1nc2ccccc2[nH]1 | 7.8% | 4.0% | -1.4%[9.22 µM] | 3.7% | -4.5% | 4.4
N#Cc1cccc(-c2nc(N3CCNCC3)c3ccccc3n2)c1 | 18.4µM* | nt | nt | ? | nt | nt
CCCCCCNC(=O)c1cc(S(=O)(=O)N2CCc3ccccc32)ccc1F | ? | 3.2% | -7.7% | ? | -1.8% | 22.6
NCC1O[C@@H](OC2C(N)C[C@H](N)[C@@H](O[C@H]3OC(CO)C(O)C(N)C3O)C2O)C(O)C(O)C1O (some centres not stated) | -2.6% | nt | nt | 18.0% | nt | nt
CC1CC(N(C(=O)c2ccccc2Cl)c2ccccc2)c2ccccc2N1 (configuration not stated) | 5.8µM* | ? | ? | 7.31µM* | 7.0% | 22.0
Cc1ccc(OCC(=O)Nc2ccc(S(=O)(=O)Nc3onc(C)c3C)cc2)cc1 | -4.9% | 11.4% | -2.0% | 6.8% | 7.5% | 0.0
COc1cccc(Oc2cnc(N)nc2-c2ccc(OC)cc2O)c1 | 2.31µM* | 6.51µM* | 7.31µM* | 2.91µM* | ? | 23.0
CCCn1nc(C(=O)Nc2nnc(CC)s2)c2ccccc2c1=O | 2.5% | 1.1% | -16.1% | 46.8% | -3.3% | 30.4
COc1ccc(-n2nnnc2S(=O)(=O)Cc2ccc(C(=O)O)cc2)cc1 | 16.4µM* | 16.4µM* | 7.31µM* | 14.6µM* | ? | -86.5*
O=C(Nc1ccc(OC(F)F)c(Cl)c1)C(c1ccccc1)c1ccccc1 | 18.4µM* | 2.31µM* | 16.6% | ? | ? | -62.0*
COc1cc(/C=N/NC(=O)c2ccncc2)ccc1OC(=O)c1cccc(Br)c1 | ? | -19.2% | -16.7% | -17.6% | -3.2% | 7.2
CC(C)c1ccc(/C=C(\NC(=O)c2ccccc2)C(=O)NCCCn2ccnc2)cc1 | ? | -3.9% | -0.5% | -15.3% | -9.2% | -9.3
C/C(=N\NC(=S)Nc1ccccc1C)c1cc2ccccc2o1 | 5.17µM* | ? | -7.9% | 4.11µM* | ? | 4.3
COc1cc(C2NC(=O)NC(C)=C2C(=O)OC2CCCCC2)cc(Cl)c1O (configuration not stated) | -13.7% | ? | -3.8% | -22.7% | -19.1% | 8.9
CCN(CC(=O)Nc1ccc(NC(C)=O)cc1)C(=O)c1cccc(S(=O)(=O)N2c3ccccc3CC2C)c1 (configuration not stated) | -3.1% | -1.0% | -82.4% | -4.1% | 13.2% | -20.1
COc1ccc(Br)cc1CNC(=O)c1cc2c(=O)n(C)c3ccccc3c2s1 | -22.0% | nt | nt | 8.0% | nt | nt
COc1ccc(NC(=O)/C(C#N)=C/c2c(C)nn(-c3ccc(F)cc3)c2Cl)cc1Cl | ? | ? | ? | ? | 2.9% | -55.1*
CN1CCN(C(=O)c2cc(Cl)ccc2NC(=O)c2ccc(Cl)cc2Cl)CC1 | 12.6% | -0.5% | -4.3% | 3.6% | -3.8% | 13.4
COc1ccccc1CNC(=O)CCNS(=O)(=O)/C=C/c1ccc(C)cc1 | -14.6% | 0.9% | -40.2% | -8.1% | -4.9% | -55.3*
COc1ccc(N2CC(NC(=O)c3ccc4c(c3)OCO4)CC2=O)cc1OC (configuration not stated) | 5.2% | nt | nt | -1.6% | 1.3% | nt
CC(C)CC1C(=O)N(Cc2cn(CCC3OCCO3)nn2)CCS(=O)(=O)N1Cc1ccc(-c2cccc(N(C)C)c2)cc1 (configuration not stated) | 20.6µM* | nt | nt | ? | nt | -17.6
